“And” between values parts separate entries of the source, which are not always exact repeats. Equal values may be shown once. The panel holds about 79,000 compounds, 15% with a hit somewhere; the sample as a whole holds those more often. Some compounds were tested as several samples or in several runs, with calls that do not always agree. The source made the active and inactive calls. Cut-off read from the data, not from the text of the source: active = growth inhibition above about 70%; inactive = the rest. Where a SMILES comes first, the peptide text is derived from it.
Columns and labels:
[1] = NCI Yeast Anticancer Drug Screen. Data for the rad50 strain (AID 155);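 note: 0% = growth of vehicle-only cultures of the same strain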; conditions: S. cerevisiae rad50 strain growth inhibition, stronger effect = higher value
How it was run: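 Relative growth inhibition (compound vs vehicle) was measured in yeast with a defined repair-gene alteration.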

[2] = NCI Yeast Anticancer Drug Screen. Data for the mec2-1 strain (AID 157); conditions: S. cerevisiae mec2-1 strain, stronger effect = higher value
How it was run: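 Readout is yeast growth inhibition, normalised to vehicle-treated controls, in the mec2-1 strain exposed to compound.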

[3] = NCI Yeast Anticancer Drug Screen. Data for the sgs1 mgt1 strain (AID 161);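 note: 0% = growth of cultures given vehicle only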; conditions: S. cerevisiae sgs1 mgt1 strain, stronger effect = higher value
How it was run: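 Percent growth inhibition was derived by comparing compound-exposed mutant yeast with vehicle-exposed cultures. The strain carries alterations in DNA damage repair.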

[4] = NCI Yeast Anticancer Drug Screen. Data for the cln2 rad14 strain (AID 165);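 note: 0% = growth equal to vehicle treated cultures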; conditions: S. cerevisiae cln2 rad14 strain, stronger effect = higher value
How it was run: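 Relative to vehicle controls, growth inhibition of compound-treated cln2 rad14 yeast was recorded.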

[5] = NCI Yeast Anticancer Drug Screen. Data for the bub3 strain (AID 167); conditions: S. cerevisiae bub3 mutant strain, stronger effect = higher value
How it was run: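 Screening used yeast with an engineered genetic alteration affecting cell cycle control. Compound-exposed cultures were compared with vehicle cultures, and reduced growth was taken as inhibition.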

[6] = NCI Yeast Anticancer Drug Screen. Data for the mlh1 rad18 strain (AID 175); conditions: S. cerevisiae mlh1 rad18 strain growth inhibition, stronger effect = higher value
How it was run: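 Test agents were incubated with a yeast strain of defined genotype (DNA damage repair defect). Inhibition of growth was derived by comparison with vehicle-exposed cultures.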

[7] = at 5.0 µM (retest, dose inferred, filed as 0.5)
[8] = at 50.0 µM (retest, dose inferred, filed as 5.0)

Row | Compound | growth inhibition [1, 7] | growth inhibition [1, 8] | growth inhibition ([1]; at 50.0 µM) | growth inhibition [2, 7] | growth inhibition [2, 8] | growth inhibition ([2]; at 50.0 µM) | growth inhibition [3, 7] | growth inhibition [3, 8] | growth inhibition ([3]; at 50.0 µM) | growth inhibition [4, 7] | growth inhibition [4, 8] | growth inhibition ([4]; at 50.0 µM) | growth inhibition [5, 7] | growth inhibition [5, 8] | growth inhibition ([5]; at 50.0 µM) | growth inhibition [6, 7] | growth inhibition [6, 8] | growth inhibition ([6]; at 50.0 µM)
1 | O=C1c2ccccc2C(=O)c2c(O)c(O)cc(O)c21 | 97% (active) | 97% (active) | 88.5% (active) and 11.4% (inactive) | 99% (active) | 98% (active) | 86.2% (active) and -3.5% (inactive) | 98% (active) | 97% (active) | 86% (active) and 14.2% (inactive) | 59% (inactive) | 95% (active) | 72.4% (active) and 9.2% (inactive) | 98% (active) | 97% (active) | 86.1% (active) and -9.1% (inactive) | 99% (active) | 97% (active) | 85.5% (active) and 25% (inactive)
2 | CC(C)C(NC(=O)C(N)CCC(=O)O)C(=O)O (stereo not drawn) (H-Glu-Val-OH; configuration not given here) | -3% (inactive) | 2% (inactive) | 15.7% (inactive) | -1% (inactive) | 5% (inactive) | 2.15% (inactive) | 0% (inactive) | 1% (inactive) | -9.35% (inactive) | 5% (inactive) | 7% (inactive) | 45% (inactive) | -1% (inactive) | 0% (inactive) | -8.25% (inactive) | -3% (inactive) | 4% (inactive) | 9.95% (inactive)
3 | COc1cc2c(c3c1/c(=N/N(C)C)c1ccccc1n3C)C=CC(C)(C)O2 | 23% (inactive) | 85% (active) | 69.3% (inactive) | 24% (inactive) | 85% (active) | 1% (inactive) | 36% (inactive) | 91% (active) | 55.5% (inactive) | -10% (inactive) | 60% (inactive) | -42.3% (inactive) | 38% (inactive) | 96% (active) | -15.7% (inactive) | 38% (inactive) | 93% (active) | 44.8% (inactive)
4 | CN(C)Cc1cc(CN(C)C)c(O)c(CN(C)C)c1 | 8% (inactive) | 19% (inactive) | -34.9% (inactive) and 40.3% (inactive) | 2% (inactive) | 2% (inactive) | -58.3% (inactive) and 59.9% (inactive) | 4% (inactive) | 11% (inactive) | 0.25% (inactive) and 2.75% (inactive) | -3% (inactive) | -8% (inactive) | -24.1% (inactive) and -31.1% (inactive) | 14% (inactive) | 39% (inactive) | -43.5% (inactive) and 65.3% (inactive) | -6% (inactive) | -9% (inactive) | -22.2% (inactive) and 48.1% (inactive)
5 | O=P(C(=S)NC1CC2C=CC1C2)(c1ccccc1)c1ccccc1 (stereo unspecified) | 27% (inactive) | 93% (active) | 48% (inactive) | 7% (inactive) | 94% (active) | 51.1% (inactive) | 2% (inactive) | 90% (active) | 26.4% (inactive) | 12% (inactive) | 85% (active) | 73.4% (active) | -3% (inactive) | 92% (active) | 34.1% (inactive) | -31% (inactive) | 90% (active) | 86.7% (active)
6 | O=C1C=C(O)c2ccccc2C1=O.[Ag] | 99% (active) | 99% (active) | 88.8% (active) and 99.5% (active) | 100% (active) | 99% (active) | 75% (active) and 99.5% (active) | 99% (active) | 99% (active) | 96.4% (active) and 99.4% (active) | 100% (active) | 99% (active) | 66.2% (inactive) and 99% (active) | 99% (active) | 99% (active) | 86.3% (active) and 99.3% (active) | 99% (active) | 99% (active) | 87.5% (active) and 99.2% (active)
7 | CCCCCCCCCCCCc1ccc(S(=O)(=O)O)cc1.[Cu+2] | -6% (inactive) | 88% (active) | 90.3% (active) | 14% (inactive) | 70% (active) | 64.9% (inactive) | 6% (inactive) | 97% (active) | 41.2% (inactive) | 2% (inactive) | 81% (active) | 17.3% (inactive) | -9% (inactive) | 82% (active) | 43.8% (inactive) | 15% (inactive) | 93% (active) | 66% (inactive)

Source: PubChem BioAssay (NCI)
